Measurements: PubChem BioAssay (NCATS)
Records with an inconclusive call do not appear. A call without a number means that no potency is given here. Calls of active or inactive are those of the source. The call rests on the fitted dose curve; in most records, active means well fitted curve in the direction sought with a large enough effect; inconclusive means small, poorly fitted or top-dose-only effect, or another doubt; inactive means no such curve, though single readings can be large; an effect the other way counts as inactive or inconclusive.

These molecules were tested on WaGa (assay: qHTS assay to identify novel small-molecules to repurpose for Merkel cell carcinoma treatment (AID 1296009; further: nearly all actives have a fitted effect of over 60% in size)). Conditions: MCC and control cell lines, CellTiter-Glo viability, 72 h; series mostly up to 46 µM.
Procedure, shortened: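 Cells were treated for 72 hr at 37 degree celsius with compounds in 8- or 11-point dose response. Viability was read by CellTiter-Glo luminescence, normalized to no-cell (cytotoxicity) and DMSO controls.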
Potency means the concentration at half of the fitted maximal effect.

Row | Structure (SMILES) | Potency
1 | OC[C@H]1O[C@@H](OCCc2ccc(O)cc2)[C@H](O)[C@@H](O)[C@H]1O | inactive
2 | CC(C)(OCc1nn(Cc2ccccc2)c2ccccc12)C(=O)O | inactive
3 | c1ccc(-c2oc3ncnc(NC[C@@H]4CCCO4)c3c2-c2ccccc2)cc1 | inactive
4 | O=C(O)Cc1cccc(OCCCN(Cc2cccc(C(F)(F)F)c2Cl)CC(c2ccccc2)c2ccccc2)c1 | inactive
5 | CC(C)N(CCCNC(=O)Nc1ccc(C(C)(C)C)cc1)C[C@H]1O[C@@H](n2cc(Br)c3c(N)ncnc32)[C@H](O)[C@H]1O | inactive
6 | CC(C)(O)CC(=O)NCCn1ccc2ncnc(Nc3ccc(Oc4cccc(C(F)(F)F)c4)c(Cl)c3)c21 | inactive
7 | CC(=O)Nc1cccc(-n2c(=O)n(C3CC3)c(=O)c3c(Nc4ccc(I)cc4F)n(C)c(=O)c(C)c32)c1 | inactive
8 | C=CCc1cccc(C=NNC(=O)CN2CCN(Cc3ccccc3)CC2)c1O | 16.6 µM (active)
9 | CN1CCN(c2cccc(Nc3nc4c(-c5ccc(S(C)(=O)=O)cc5)cccn4n3)c2)CC1 | inactive
10 | CCCCn1c(=O)n(Cc2ccccc2F)c(=O)c2[nH]c(Cc3ccc(NC(C)=O)cc3)nc21 | inactive
11 | CC1CCN(c2cc(N3CCN(C)CC3)ccc2NC(=O)c2cc(C#N)c[nH]2)CC1 | inactive
12 | Cc1nc(C(=O)NCC(=O)O)c(O)c2ccc(Oc3ccccc3)cc12 | inactive
13 | Cc1cnc(Nc2cccc(CN3CCOCC3)c2)nc1Nc1cccc(S(=O)(=O)NC(C)(C)C)c1 | inactive
14 | CCCCc1ccc(NS(=O)(=O)c2ccc(C)c(C(=O)N3CCN(c4cccc(C)c4C)CC3)c2)cc1 | inactive
15 | CC(C)(C)c1nc(-c2cccc(NS(=O)(=O)c3c(F)cccc3F)c2F)c(-c2ccnc(N)n2)s1 | inactive
16 | C[C@H](c1ccc(F)cc1CCCC(=O)O)N(c1cc(F)ccc1F)S(=O)(=O)c1ccc(Cl)cc1 | inactive
17 | O=S(=O)(O)c1ccc2cc(N=Nc3cc(S(=O)(=O)O)c4cccnc4c3O)ccc2c1 | inactive
18 | O=C(Nc1cccc(C(F)(F)F)c1)Nc1cc(S(=O)(=O)NC2CC2)ccc1-c1ccsc1 | inactive
19 | C[C@@H](NC(=O)c1ncnc(N)c1Cl)c1ncc(C(=O)Nc2cc(C(F)(F)F)c(Cl)cn2)s1 | inactive

Row | Structure (SMILES) | Potency
20 | O=c1[nH]c(=O)n([C@H]2C[C@@H](O)[C@@H](CO)O2)cc1I | inactive
21 | COC1CCC(C(=O)c2ccc3nc4c(cc3c2)CCCO4)CC1 (stereo not drawn) | inactive
22 | CC(C)C[C@@H](C(=O)N[C@H](C(=O)OC1CCCC1)c1ccccc1)[C@H](O)C(=O)NO | 7.43 µM (active)
23 | C#CCN(C)CC1=Cc2ccccc2Oc2ccccc21 | inactive
24 | C[C@@H](O[C@H]1OCCN(Cc2n[nH]c(=O)[nH]2)[C@@H]1c1ccc(F)cc1)c1cc(C(F)(F)F)cc(C(F)(F)F)c1 | inactive
25 | CC1=C[C@@H]2[C@@H]([C@@H](O)C[C@@]3(C)[C@H]2C[C@@H](C)[C@]3(O)C(=O)CO)[C@@]2(C)Cc3cnn(-c4ccccc4)c3C=C12 | inactive
26 | CNC(=O)c1cc(COc2nnc(Nc3ccc(Cl)cc3)c3ccoc23)ccn1 | inactive
27 | CN1c2ccccc2C(=O)N2CCc3c([nH]c4ccccc34)C21 (stereo not drawn) | inactive
28 | CN(C)CC[C@H](CSc1ccccc1)Nc1ccc(S(=O)(=O)NC(=O)c2ccc(N3CCN(Cc4ccccc4-c4ccc(Cl)cc4)CC3)cc2)cc1[N+](=O)[O-] | 0.264 µM (active)
29 | NS(=O)(=O)c1cc(Cl)c(Cl)c(S(N)(=O)=O)c1 | inactive
30 | O=C1Nc2ccc(I)cc2C1=Cc1cc(Br)c(O)c(Br)c1 | inactive
31 | N#Cc1ccc(Oc2ccc3c(c2)COB3O)cc1 | inactive
32 | CC(C)C[C@H](NC(=O)c1cc2ccccc2s1)C(=O)N1CCN(C(=O)[C@H](CO)NS(=O)(=O)c2ccc(Cl)cc2Cl)CC1 | inactive
33 | CN(C)c1nc(Cc2ccc(NC(=O)c3ccc(C(F)(F)F)cc3)cc2)nc(N(C)C)c1CC(=O)O | inactive
34 | Cc1cc(C(C)Nc2ccccc2)c2nc(N3CCOCC3)cc(=O)n2c1 (stereo not drawn) | inactive
35 | O=S(=O)(NCCNCC=Cc1ccc(Br)cc1)c1cccc2cnccc12 | 14.8 µM (active)
36 | CN1C(=O)C(Cc2c[nH]c3ccccc23)NC1=S (stereo not drawn) | inactive
37 | CNc1nc(Nc2ccc(C(=O)N3CCOCC3)cc2OC)ncc1Cl | inactive

Each molecule was assayed on C33A (assay: Primary qHTS to identify gynecologic anti-cancer compounds using libraries of approved drugs and bioactive compounds (AID 1345084; further: nearly all actives have a fitted effect of over 55% in size)). Conditions: Gynecologic cancer cell panel viability, ATPlite luminescence, 48 h; series mostly up to 57.5 µM.
Procedure, shortened: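 ATP-based viability (ATPlite), 1,000 cells/well, 16 h pre-incubation, 48 h compound at 37 C, 5% CO2, 15 min RT before read.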

Row | Structure (SMILES) | Potency
38 | OC[C@H]1O[C@@H](OCCc2ccc(O)cc2)[C@H](O)[C@@H](O)[C@H]1O | inactive
39 | CC(C)(OCc1nn(Cc2ccccc2)c2ccccc12)C(=O)O | inactive
40 | c1ccc(-c2oc3ncnc(NC[C@@H]4CCCO4)c3c2-c2ccccc2)cc1 | inactive
41 | CC(C)(O)CC(=O)NCCn1ccc2ncnc(Nc3ccc(Oc4cccc(C(F)(F)F)c4)c(Cl)c3)c21 | inactive
42 | CC(=O)Nc1cccc(-n2c(=O)n(C3CC3)c(=O)c3c(Nc4ccc(I)cc4F)n(C)c(=O)c(C)c32)c1 | inactive
43 | CN1CCN(c2cccc(Nc3nc4c(-c5ccc(S(C)(=O)=O)cc5)cccn4n3)c2)CC1 | inactive
44 | CCCCn1c(=O)n(Cc2ccccc2F)c(=O)c2[nH]c(Cc3ccc(NC(C)=O)cc3)nc21 | inactive
45 | CC1CCN(c2cc(N3CCN(C)CC3)ccc2NC(=O)c2cc(C#N)c[nH]2)CC1 | inactive
46 | Cc1nc(C(=O)NCC(=O)O)c(O)c2ccc(Oc3ccccc3)cc12 | inactive
47 | Cc1cnc(Nc2cccc(CN3CCOCC3)c2)nc1Nc1cccc(S(=O)(=O)NC(C)(C)C)c1 | inactive
48 | COc1nccc(-c2c(-c3ccc(F)cc3)ncn2C2CCC(O)CC2)n1 (stereo not drawn) | inactive
49 | C[C@H](c1ccc(F)cc1CCCC(=O)O)N(c1cc(F)ccc1F)S(=O)(=O)c1ccc(Cl)cc1 | inactive
50 | O=S(=O)(O)c1ccc2cc(N=Nc3cc(S(=O)(=O)O)c4cccnc4c3O)ccc2c1 | inactive
51 | O=C(Nc1cccc(C(F)(F)F)c1)Nc1cc(S(=O)(=O)NC2CC2)ccc1-c1ccsc1 | inactive
52 | C[C@@H](NC(=O)c1ncnc(N)c1Cl)c1ncc(C(=O)Nc2cc(C(F)(F)F)c(Cl)cn2)s1 | inactive
53 | COc1ccc(-c2ccc3ncc4c(c3c2)n(-c2ccc(N3CCNCC3)c(C(F)(F)F)c2)c(=O)n4C)cn1 | 11.2 µM (active)
54 | NS(=O)(=O)c1cc(Cl)c(Cl)c(S(N)(=O)=O)c1 | inactive
55 | N#Cc1ccc(Oc2ccc3c(c2)COB3O)cc1 | inactive
56 | CN(C)c1nc(Cc2ccc(NC(=O)c3ccc(C(F)(F)F)cc3)cc2)nc(N(C)C)c1CC(=O)O | inactive
57 | Cc1cc(C(C)Nc2ccccc2)c2nc(N3CCOCC3)cc(=O)n2c1 (stereo not drawn) | inactive
58 | CNc1nc(Nc2ccc(C(=O)N3CCOCC3)cc2OC)ncc1Cl | inactive
